Bioassay records as filed in PubChem.
DT40 TDP1 no CPT: qHTS for Inhibitors of human tyrosyl-DNA phosphodiesterase 1 (TDP1): qHTS in cells in absence of CPT | AID 686978, 2013 | actives 15% (n = 420,000) | DT40 Tdp1-/- hTDP1 cells, no CPT, ATP luminescence, 48 h | Potency, µM (top dose mostly 46.2 µM), for inactives: at the highest dose activity change, negative = growth inhibition, usual class: inhibitors; also: nearly all actives have a fitted effect of over 55% in size
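Compound effects on proliferation are scored in DT40 Tdp1-/-;hTDP1 cells in the absence of CPT. ATP levels (CellTiter-Glo luminescence) are recorded after a ≥48 hr, 37 °C incubation.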
VP16 counter: inhibits Gal4-VP16 luciferase reporter, ROR gamma counter-screen; actives 3.5% (n = 310,000); Drosophila S2 Gal4-VP16 UAS-luciferase, luminescence, 20 h; Potency, µM (highest dose often 53.6 µM), for inactives: top-dose activity, negative = inhibition, usual class: inhibitors;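 also: Gal4-VP16 expression switched on by copper sulfate through the metallothionein promoter; nearly all actives have a fitted effect of over 50% in size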
TDP1 block: blocks human tyrosyl-DNA phosphodiesterase 1 | actives 0.28% (n = 350,000) | Potency, µM (doses to about 130 µM), without a hit: at the highest dose activity change, negative = inhibition, most hits filed as inhibitors | recombinant TDP1, AlphaScreen DNA substrate cleavage | Q9NUW8; also: nearly all actives have a fitted effect of over 40% in size
Target sequence (Q9NUW8 whole entry, looked up): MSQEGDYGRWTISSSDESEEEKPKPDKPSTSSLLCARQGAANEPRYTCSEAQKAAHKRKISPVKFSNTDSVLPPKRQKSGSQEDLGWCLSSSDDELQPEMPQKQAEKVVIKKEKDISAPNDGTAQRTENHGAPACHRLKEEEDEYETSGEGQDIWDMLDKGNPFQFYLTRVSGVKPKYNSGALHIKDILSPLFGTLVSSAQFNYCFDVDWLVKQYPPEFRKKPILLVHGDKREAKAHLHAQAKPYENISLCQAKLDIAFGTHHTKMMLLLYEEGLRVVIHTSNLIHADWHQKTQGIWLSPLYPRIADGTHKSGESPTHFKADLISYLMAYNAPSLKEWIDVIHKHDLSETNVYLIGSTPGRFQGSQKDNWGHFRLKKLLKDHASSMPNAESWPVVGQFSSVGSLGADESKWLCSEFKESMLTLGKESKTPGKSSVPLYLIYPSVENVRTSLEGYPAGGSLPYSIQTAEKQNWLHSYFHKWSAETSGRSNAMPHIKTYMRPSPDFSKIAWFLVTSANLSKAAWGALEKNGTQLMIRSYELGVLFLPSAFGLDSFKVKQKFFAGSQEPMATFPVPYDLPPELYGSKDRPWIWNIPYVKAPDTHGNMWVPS
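Here, a 5' biotin and 3' phosphotyrosine-FITC DNA oligonucleotide reports Tdp1 activity: intact substrate bridges AlphaScreen beads, while cleavage leaves a 3' phosphate and drops signal. All incubations at room temperature.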
DT40 TDP1 CPT: growth inhibition of DT40 Tdp1-/-;hTDP1 cells with camptothecin (screen for TDP1 inhibitors); chicken DT40 Tdp1-/-;hTDP1 cells + 20 nM CPT, ATP luminescence, 48 h; Potency, µM (highest dose often 46.2 µM), inactives show at the top dose activity change, negative = growth inhibition, most hits filed as inhibitors; actives 12% (n = 420,000); AID 686979; also: nearly all actives have a fitted effect of over 55% in size
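Chicken DT40 Tdp1-/- cells stably complemented with human TDP1 were seeded at 400 cells/well in medium containing 20 nM camptothecin, exposed to pin-transferred compounds, and grown at 37 °C for at least 48 hr. Viability was read as ATP luminescence.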
RORg inh: ROR gamma (mouse) transcription inhibition. Drosophila S2 Gal4-RORgamma UAS-luciferase reporter, 20 h. Potency, µM (series often up to 53.6 µM), without a hit: at the highest dose activity change, negative = inhibition, hits mostly inhibitors. actives 5.4% (n = 310,000). AID 2551; also: nearly all actives have a fitted effect of over 60% in size
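ROR gamma transcriptional activity was tracked as Gal4-UAS luciferase output in stably transfected Drosophila Schneider cells, with compound added 1 hr before 700 uM copper sulfate induction and a 20 hr ambient-temperature incubation.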
Numbers without * were called inactive; ! = repeats disagree; [ ] = remark or other dose. Sampled rows, rich in hits. Any-hit rate of the full collection: about 19%. Calls follow the shape of the dose curve; as a rule, active = well fitted curve in the direction sought with a large enough effect; inconclusive = small, poorly fitted or top-dose-only effect, or another doubt; inactive = no such curve, though single readings can be large; an effect the other way counts as inactive or inconclusive. % is scaled to controls: 0 for no effect and ±100 for the full control effect; potency is read from the fitted curve at half-maximal effect.

Screening COC(=O)C(O)(CC(=O)Nc1cccc(SC)c1)C(F)(F)F (configuration not stated) returned DT40 TDP1 no CPT -14.7%, VP16 counter -1.2%, TDP1 block 0.0%, DT40 TDP1 CPT -1.1% and RORg inh -22.4%.
Screening CC(=O)Nc1ccc(S(=O)(=O)NCc2ccc(C(=O)NCCN(C)Cc3ccccc3)cc2)cc1 returned DT40 TDP1 no CPT -28.8% and DT40 TDP1 CPT -28.6%.
O=C(NCC(=O)N1CCN(C(c2ccccc2)c2ccccc2)CC1)c1ccccc1F was read as DT40 TDP1 no CPT 29.1µM*, VP16 counter -25.1%, DT40 TDP1 CPT inconclusive and RORg inh -21.0%.
`CC(=O)c1ccc(N2CCN(S(=O)(=O)c3cccc(S(=O)(=O)N4CCOCC4)c3)CC2)cc1` gave DT40 TDP1 no CPT inconclusive, VP16 counter 3.9%, TDP1 block 1.4%, DT40 TDP1 CPT inconclusive and RORg inh 4.0%.
For COc1ccc(CNC(=O)COc2cc(O)c3c(c2)OC(C)(C)CC3=O)cc1 the results were DT40 TDP1 no CPT 0.82µM*, VP16 counter -5.1%, DT40 TDP1 CPT 32.6µM* and RORg inh 18.1%.
`CC(C)(C)c1ccc(Oc2ccc(NC(=O)C3CC=CCC3C(=O)O)cc2)cc1` (configuration not stated) gave DT40 TDP1 no CPT 6.4%, VP16 counter inconclusive, DT40 TDP1 CPT 29.4% and RORg inh inconclusive.
Screening CC1CCC(NC(=O)c2nn(C)c3c2CS(=O)(=O)c2ccccc2-3)CC1 (configuration not stated) returned DT40 TDP1 no CPT inconclusive, VP16 counter 16.2%, TDP1 block 3.7%, DT40 TDP1 CPT inconclusive and RORg inh -4.4%.
Screening COc1ccccc1-c1cccc([C@@H]2C[C@H]3[C@H](CON3C)CN2S(=O)(=O)c2ccccc2C)c1 returned DT40 TDP1 no CPT 20.6µM* and DT40 TDP1 CPT 14.6µM*.
Screening CN(C)C(=O)c1ccc(NC(=O)CSc2nnc(-c3cccs3)n2N)cc1 returned DT40 TDP1 no CPT -4.4%, TDP1 block -0.3% and DT40 TDP1 CPT 0.3%.
Screening CCN(CC)c1c(C)nc2ccc(C(=O)Nc3cc(-c4ccccc4)ccc3OC)cn12 returned DT40 TDP1 no CPT 18.4µM* and DT40 TDP1 CPT inconclusive.
`CC1(c2ccc(Cl)cc2)NC(=O)N(CC(=O)NCc2cccs2)C1=O` (configuration not stated) gave DT40 TDP1 no CPT -6.4%, VP16 counter -3.3%, TDP1 block 0.0%, DT40 TDP1 CPT 2.3% and RORg inh 30.3%.
`CC(=O)Oc1ccc(N(C(C)=O)S(=O)(=O)c2ccc(C)cc2)c2ccccc12` gave DT40 TDP1 no CPT 5.17µM* and DT40 TDP1 CPT 5.17µM*.
Screening COc1cccc(OCc2cc(C(=O)N(Cc3nccn3C)C(C)C)no2)c1 returned DT40 TDP1 no CPT -4.8%, VP16 counter 1.6%, TDP1 block 3.3%, DT40 TDP1 CPT -8.1% and RORg inh -0.9%.
Screening Nc1nc(-c2nn(Cc3ccccc3F)c3ncccc23)ncc1C1CC1 returned VP16 counter 12.6µM*, TDP1 block 8.2% and RORg inh 1.78µM*.
Screening COc1ccc(C(=O)NCCn2cc(SCC(=O)Nc3cccc(C)c3)c3ccccc32)cc1 returned DT40 TDP1 no CPT inconclusive, TDP1 block 7.1% and DT40 TDP1 CPT 16.4µM*.
For COC(=O)c1[nH]c2cccc(OC)c2c1NC(=O)CN1CCN(c2cccc(OC)c2)C(C)C1 (configuration not stated) the results were DT40 TDP1 no CPT 14.6µM*, VP16 counter 0.1%[0.365 µM], TDP1 block 2.6%, DT40 TDP1 CPT inconclusive and RORg inh -32.5%.
For Cc1nnc(NC(=O)c2ccccc2NC(=O)c2ccccc2)s1 the results were DT40 TDP1 no CPT -29.2%, VP16 counter -16.8%, TDP1 block -12.3%, DT40 TDP1 CPT -29.1% and RORg inh 17.8µM*.
`Cc1cc(C(=O)CSc2nnc(-c3ccco3)o2)c(C)n1-c1ccc2c(c1)OCCO2` gave DT40 TDP1 no CPT 20.6µM*, VP16 counter -5.3%, TDP1 block 6.1%, DT40 TDP1 CPT inconclusive and RORg inh inconclusive.
Screening COC1=NS(=O)(=O)c2ccccc21 returned DT40 TDP1 no CPT -2.7%, VP16 counter inconclusive, TDP1 block 8.1%, DT40 TDP1 CPT 3.4% and RORg inh -9.5%.
O=C(c1ccc(NS(=O)(=O)c2ccc(F)cc2)cc1)N1CCCCC1 was read as DT40 TDP1 no CPT inconclusive, TDP1 block -7.0%[0.505 µM] and DT40 TDP1 CPT -28.8%.
Screening O=C(NC(=S)Nc1ccc(NC(=O)c2cccs2)cc1)c1cc2ccccc2o1 returned DT40 TDP1 no CPT inconclusive, VP16 counter 7.94µM*, TDP1 block -4.5%, DT40 TDP1 CPT 13µM* and RORg inh 7.08µM*.
`O=C(NCCN1C(=O)S/C(=C\c2ccc(Cl)c([N+](=O)[O-])c2)C1=O)C1=COCCO1` gave DT40 TDP1 no CPT 8.2µM*, TDP1 block 2.4%[0.505 µM] and DT40 TDP1 CPT 20.6µM*.
For COc1ccccc1-c1nccc(NCc2cccs2)n1 the results were DT40 TDP1 no CPT inconclusive, VP16 counter -12.6%, DT40 TDP1 CPT 20.6µM* and RORg inh -2.2%.
For CCOC(=O)C1CCCCN1C(=O)/C(=C/c1ccc(OC)cc1)c1ccc(OC)c(OC)c1 (configuration not stated) the results were DT40 TDP1 no CPT inconclusive, TDP1 block 3.5% and DT40 TDP1 CPT 18.4µM*.
For CCOC(=O)c1c(C2COc3ccccc3O2)csc1NC(=O)c1ccco1 (configuration not stated) the results were DT40 TDP1 no CPT 11.2µM*, VP16 counter -11.1%, TDP1 block 6.8%, DT40 TDP1 CPT 14.1µM* and RORg inh 3.1%.
Screening CCCC(=O)N(Cc1cc(=O)[nH]c2ccccc12)c1ccc(OC)cc1 returned DT40 TDP1 no CPT -14.2%, VP16 counter 3.0%, DT40 TDP1 CPT 0.0% and RORg inh 27.4%.
O=S(=O)(NCc1nc2cccnc2n1Cc1ccccc1)c1ccc2c(c1)CCCC2 was read as DT40 TDP1 no CPT 20.6µM*, TDP1 block 4.4% and DT40 TDP1 CPT inconclusive.
Screening CC1(C(=O)NS(=O)(=O)c2cccc(F)c2)CCN1C(=O)Cc1ccc(-c2ccccc2)cc1 (configuration not stated) returned DT40 TDP1 no CPT 14.4% and DT40 TDP1 CPT 0.7%.
Cc1ccc(C(=O)Nc2ccc(Nc3ccccc3)cc2)cc1Br was read as DT40 TDP1 no CPT 4.11µM* and DT40 TDP1 CPT 6.51µM*.
